# Key:
# Experiment in all cases: DAPPL (digital affinity profiling via proximity ligation, sequencing); 10 mM Tris-HCl pH 7.5, 50 mM NaCl, 1 mM DTT, 4% glycerol, room temperature, 30 min; GST-TFs on glutathione beads, 16-mer random dsDNA library, 0.1% formaldehyde crosslink after washing; high values mean tight binding
# Details in all cases: protein: recombinant; tags: N-terminal GST; dsDNA, one strand shown
# [1] = target: T1, GABPA (Homo sapiens, UniProt Q06546 1-454)
# T1 sequence: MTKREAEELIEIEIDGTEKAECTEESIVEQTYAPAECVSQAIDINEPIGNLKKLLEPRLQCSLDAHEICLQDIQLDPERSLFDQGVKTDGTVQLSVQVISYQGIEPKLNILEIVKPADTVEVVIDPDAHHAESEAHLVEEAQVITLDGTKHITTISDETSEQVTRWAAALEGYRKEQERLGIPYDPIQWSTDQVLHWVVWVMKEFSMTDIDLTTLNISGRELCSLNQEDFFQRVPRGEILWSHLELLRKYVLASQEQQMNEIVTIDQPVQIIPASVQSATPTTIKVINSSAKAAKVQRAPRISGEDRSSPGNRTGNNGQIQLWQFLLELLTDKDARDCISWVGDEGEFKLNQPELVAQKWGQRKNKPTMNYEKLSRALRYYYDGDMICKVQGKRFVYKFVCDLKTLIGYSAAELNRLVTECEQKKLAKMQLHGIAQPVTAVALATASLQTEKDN
# Summary of the method: (§1)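 Beads coated with glutathione captured GST-fused human transcription factors that had been expressed in yeast, and the factors were then given DNA barcodes and pooled with a tag-only sample. The pools were incubated with 200 nmole of a random double-stranded 16-mer DNA library in Tris/NaCl/DTT/glycerol buffer for 30 min at room temperature, washed, crosslinked with 0.1% formaldehyde and proximity-ligated with BsaI/T4 ligase at 37 °C for 1 h. PCR amplification and Illumina NextSeq500 sequencing came last. Binding signal is each hexamer's read frequency for a factor divided by its frequency for the tag-only sample.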
# [2] = target: ELF1 (Homo sapiens, UniProt P32519 1-619)
# Summary of the method: as §1
# [3] = target: ETV5 (Homo sapiens, UniProt P41161 1-510)
# Summary of the method: as §1
# [4] = target: T2, ERF (Homo sapiens, UniProt P50548 1-548)
# T2 sequence: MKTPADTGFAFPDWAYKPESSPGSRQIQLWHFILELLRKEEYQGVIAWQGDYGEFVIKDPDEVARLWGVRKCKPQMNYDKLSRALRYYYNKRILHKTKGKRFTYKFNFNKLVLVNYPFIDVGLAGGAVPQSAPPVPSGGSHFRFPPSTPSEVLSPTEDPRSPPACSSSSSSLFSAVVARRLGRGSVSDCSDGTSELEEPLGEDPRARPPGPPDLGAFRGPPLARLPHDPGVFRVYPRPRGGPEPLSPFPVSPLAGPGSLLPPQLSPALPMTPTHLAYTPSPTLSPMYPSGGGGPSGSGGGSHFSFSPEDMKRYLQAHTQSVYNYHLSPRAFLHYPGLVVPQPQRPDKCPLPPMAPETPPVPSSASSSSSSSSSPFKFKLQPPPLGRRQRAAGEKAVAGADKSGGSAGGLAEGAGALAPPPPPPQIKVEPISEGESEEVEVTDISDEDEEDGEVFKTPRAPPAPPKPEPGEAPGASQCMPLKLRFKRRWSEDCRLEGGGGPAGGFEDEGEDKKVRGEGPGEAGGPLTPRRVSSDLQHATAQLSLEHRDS
# Summary of the method: as §1
# [5] = target: T3, ETV3L (Homo sapiens, UniProt Q6ZN32 1-361)
# T3 sequence: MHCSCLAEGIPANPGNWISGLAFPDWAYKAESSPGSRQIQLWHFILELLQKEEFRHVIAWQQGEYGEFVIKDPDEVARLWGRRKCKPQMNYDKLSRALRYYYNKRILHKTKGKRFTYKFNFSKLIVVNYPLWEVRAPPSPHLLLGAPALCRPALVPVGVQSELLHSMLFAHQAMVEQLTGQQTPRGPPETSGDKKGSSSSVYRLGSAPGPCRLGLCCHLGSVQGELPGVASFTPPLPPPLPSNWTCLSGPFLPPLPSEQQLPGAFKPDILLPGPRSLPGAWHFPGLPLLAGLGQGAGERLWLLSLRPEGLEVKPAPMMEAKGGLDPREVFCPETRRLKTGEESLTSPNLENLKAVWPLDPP
# Summary of the method: as §1
# [6] = target: T4, ETV7 (Homo sapiens, UniProt Q9Y603 1-341)
# T4 sequence: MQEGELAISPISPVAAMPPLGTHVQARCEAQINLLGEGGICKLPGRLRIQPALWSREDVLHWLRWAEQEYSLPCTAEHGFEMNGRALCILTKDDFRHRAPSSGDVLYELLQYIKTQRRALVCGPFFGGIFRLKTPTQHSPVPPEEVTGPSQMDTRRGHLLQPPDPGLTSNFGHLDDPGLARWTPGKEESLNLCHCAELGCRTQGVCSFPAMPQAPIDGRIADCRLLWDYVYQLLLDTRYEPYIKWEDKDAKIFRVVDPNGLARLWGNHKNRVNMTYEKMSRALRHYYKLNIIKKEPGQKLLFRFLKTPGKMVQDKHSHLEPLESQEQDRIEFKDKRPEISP
# Summary of the method: as §1
# Sequence of ETV5 (P41161 whole entry): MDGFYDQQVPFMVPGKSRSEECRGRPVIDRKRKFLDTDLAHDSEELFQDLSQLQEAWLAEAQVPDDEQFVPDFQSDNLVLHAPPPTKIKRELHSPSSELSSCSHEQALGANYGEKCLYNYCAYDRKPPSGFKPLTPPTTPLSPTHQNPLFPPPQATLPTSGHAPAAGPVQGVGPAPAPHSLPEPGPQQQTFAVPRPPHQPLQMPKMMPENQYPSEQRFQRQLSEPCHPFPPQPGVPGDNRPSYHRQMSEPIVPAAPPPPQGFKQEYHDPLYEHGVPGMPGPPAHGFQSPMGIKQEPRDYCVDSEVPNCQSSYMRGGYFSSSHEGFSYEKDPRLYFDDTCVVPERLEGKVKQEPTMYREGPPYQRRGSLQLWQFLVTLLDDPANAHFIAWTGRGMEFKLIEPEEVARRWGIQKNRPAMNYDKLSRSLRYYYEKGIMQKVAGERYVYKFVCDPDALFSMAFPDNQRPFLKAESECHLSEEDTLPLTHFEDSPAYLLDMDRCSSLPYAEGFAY
# Sequence of ELF1 (P32519 whole entry): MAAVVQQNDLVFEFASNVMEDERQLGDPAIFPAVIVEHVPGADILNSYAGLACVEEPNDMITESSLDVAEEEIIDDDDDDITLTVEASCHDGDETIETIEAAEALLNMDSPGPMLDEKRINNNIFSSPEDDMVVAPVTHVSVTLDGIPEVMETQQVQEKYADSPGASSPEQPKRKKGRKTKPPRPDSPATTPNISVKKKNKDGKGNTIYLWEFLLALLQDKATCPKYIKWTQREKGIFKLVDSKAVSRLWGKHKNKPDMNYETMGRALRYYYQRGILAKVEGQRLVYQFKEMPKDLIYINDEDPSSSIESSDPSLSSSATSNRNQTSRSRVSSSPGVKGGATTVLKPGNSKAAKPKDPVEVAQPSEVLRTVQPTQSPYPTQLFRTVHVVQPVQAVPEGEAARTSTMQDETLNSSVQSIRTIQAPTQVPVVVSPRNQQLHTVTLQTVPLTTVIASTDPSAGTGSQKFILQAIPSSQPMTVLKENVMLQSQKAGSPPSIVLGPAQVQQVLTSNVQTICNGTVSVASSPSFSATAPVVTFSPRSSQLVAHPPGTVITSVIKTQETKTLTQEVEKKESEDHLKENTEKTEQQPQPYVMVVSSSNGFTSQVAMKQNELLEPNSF
sequence,measurement,setting,value
GCTAGA,binding signal,[1],"1.03 fold enrichment (6-mer frequency, TF over GST control)"
same,binding signal,[2],"1.01 fold enrichment (6-mer frequency, TF over GST control)"
same,binding signal,[3],"1.02 fold enrichment (6-mer frequency, TF over GST control)"
same,binding signal,[4],"1.07 fold enrichment (6-mer frequency, TF over GST control)"
same,binding signal,[5],"1.04 fold enrichment (6-mer frequency, TF over GST control)"
same,binding signal,[6],"1 fold enrichment (6-mer frequency, TF over GST control)"
